Data on nine compounds can be found in PubChem BioAssay (NCATS).

Records with an inconclusive call do not appear. Active and inactive are the calls of the source. Unless noted, calls follow the shape of the dose curve; as a rule, active = well fitted inhibition curve with a large enough effect; inconclusive = small, poorly fitted or top-dose-only effect; inactive = flat fitted curve, though single readings scatter.

The nature of assay [1]: qHTS drug screen for cell cycle checkpoint inhibitors in PARPi-resistant BRCA-mutant ovarian cancer cell lines. (AID 1963452; calls by dose curve). The settings on record: PEO1/OlaR viability, CellTiter-Glo luminescence, 96 h, stronger effect = lower value. In a few lines: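 PEO1, PEO4 and PEO1/OlaR ovarian cancer cells, 600 per well, exposed 96 h at 37C to a dilution series. Viability read by CellTiter-Glo luminescence, normalized to DMSO and empty wells; activity summarized as Z-AUC.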
Background: In qHTS, concentration-response curves come from the screen itself.

Assay [2] is described as follows: qHTS for identification of novel therapeutic agents for treatment of microphthalmiaassociated transcription factor (MiT) renal cell carcinoma (RCC) (AID 1963991). Conditions: CellTiter-Glo, 48 h, stronger effect = lower value. In a few lines: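 Viability of three TFE3-fusion renal carcinoma lines measured by CellTiter-Glo after 48 h treatment with each of 1912 compounds at 11 concentrations. Responses scaled between DMSO (100%) and empty wells (0%) before curve fitting.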

Assay [3] in a line: qHTS profiling for inhibitors of Plasmodium falciparum proliferation (AID 504749). Also: nearly all actives have a fitted effect of over 60% in size. Also: potency is read from the fitted curve at half-maximal effect.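 As to activity, negative = inhibition: 0% = DMSO vehicle and full inhibition = artemisinin control.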 Conditions: P. falciparum in erythrocytes, SYBR Green DNA, 72 h, at 28.7 µM (top of the series). In a few lines:
(§1)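 Quantitative HTS: compounds pinned into medium, infected erythrocytes added (0.3% parasitemia, 2.5% hematocrit), 72 h culture at 37 C under 5% CO2. Saponin/Triton lysis with SYBR Green I, overnight RT, then fluorescence read.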

Another assay concerns 3D7. Described as above. The settings on record: P. falciparum in erythrocytes, SYBR Green DNA, 72 h; series mostly up to 28.7 µM. In a few lines:
as §1

A further assay concerns 7G8. The description is as above. The settings on record: P. falciparum in erythrocytes, SYBR Green DNA, 72 h; series mostly up to 28.7 µM. In a few lines: as §1
For a further assay, the system named is ATS95. The description is as above. The settings on record: P. falciparum in erythrocytes, SYBR Green DNA, 72 h; series mostly up to 28.7 µM. In a few lines: as §1
The subject of a further assay is C2A. The assay is described as above. The settings on record: P. falciparum in erythrocytes, SYBR Green DNA, 72 h; series mostly up to 28.7 µM. In a few lines: as §1
The next assay deals with CP185. Described as above. Conditions: P. falciparum in erythrocytes, SYBR Green DNA, 72 h; series mostly up to 28.7 µM. In a few lines:
as §1

The next assay has as its system CP192. Described as above. Conditions: P. falciparum in erythrocytes, SYBR Green DNA, 72 h; series mostly up to 28.7 µM. In a few lines: as §1
A further assay deals with CP201. Described as above. Conditions: P. falciparum in erythrocytes, SYBR Green DNA, 72 h; series mostly up to 28.7 µM. In a few lines:
as §1

In a further assay the test system is AA1029. The assay is described as above. The settings on record: P. falciparum in erythrocytes, SYBR Green DNA, 72 h; series mostly up to 28.7 µM. In a few lines:
as §1

The subject of another assay is AS120. Described as above. The settings on record: P. falciparum in erythrocytes, SYBR Green DNA, 72 h; series mostly up to 28.7 µM. In a few lines:
as §1

The next assay has as its system ATS189. Described as above. The settings on record: P. falciparum in erythrocytes, SYBR Green DNA, 72 h; series mostly up to 28.7 µM. In a few lines: as §1
The next assay relates to CP191. The assay is described as above. The settings on record: P. falciparum in erythrocytes, SYBR Green DNA, 72 h; series mostly up to 28.7 µM. In a few lines:
as §1

For a further assay, the system named is CP194. The description is as above. The settings on record: P. falciparum in erythrocytes, SYBR Green DNA, 72 h; series mostly up to 28.7 µM. In a few lines:
as §1

Where [4] appears, read: measured here: PEO1 parental Z-AUC.
Setting [5] is: TFE3-RCC UOK109 viability, measured here: UOK109 Z-AUC.
[6] abbreviates: TFE3-RCC viability, measured here: UOK124 Z-AUC.
The mark [7] stands for this setting: TFE3-RCC viability, measured here: UOK145 Z-AUC.

`CCCC(CCC)C(=O)O`: the Z-AUC in assay [1] was 0.56 (inactive); in [1] (setting [4]) it was 0.704; in assay [1] (measured here: PEO4 Z-AUC), 0.624.
In the case of `CCN(CC)CCCC(C)Nc1nc(C)cc(Nc2ccc3nc(C)cc(N)c3c2)n1` (stereo unspecified), the Z-AUC is 0.723 (inactive) in assay [1], 0.692 in assay [1] (setting [4]) and 0.29 in assay [1] (measured here: PEO4 Z-AUC). For the same compound, the z-score in assay [2] (setting [5]) is 0.273; in [2] (setting [6]), 0.864; in assay [2] (setting [7]), 0.237.
In the case of `CCn1cc(C(=O)O)c(=O)c2cc(F)c(N3CCNC(C)C3)c(F)c21` (stereo unspecified), the Z-AUC in assay [1] was -0.481 (inactive); in [1] (setting [4]) it was -0.703; in assay [1] (measured here: PEO4 Z-AUC), -0.581. Also, the z-score was 0.479 in assay [2] (setting [5]), 0.345 in assay [2] (setting [6]) and 0.675 in [2] (setting [7]).
Regarding `Nc1nc2[nH]cc(CCc3ccc(C(=O)N[C@@H](CCC(=O)O)C(=O)O)cc3)c2c(=O)[nH]1`, the Z-AUC was 1.34 (inactive) in assay [1], 1.12 in [1] (setting [4]) and 1.26 in assay [1] (measured here: PEO4 Z-AUC).
For `O=C(Nc1ccc(F)c(C(F)(F)F)c1)Nc1nnc(-c2ccncc2)s1`, in that order: -0.226 (inactive), -0.821 and -0.018.
For `Cc1ccc(NC(=O)c2cccc(C(C)(C)C#N)c2)cc1Nc1ccc2ncn(C)c(=O)c2c1`, the Z-AUC is 0.851 (inactive) in [1], 0.186 in assay [1] (setting [4]) and 0.24 in [1] (measured here: PEO4 Z-AUC).
For `COc1cccc2cc(-c3nc(C4CCC(C(=O)O)CC4)n4ncnc(N)c34)[nH]c12` (stereo unspecified), in that order: -0.482 (inactive), -0.688 and -0.315.
With `Cc1c(C)c2c(c(C)c1O)CCC(C)(COc1ccc(CC3SC(=O)NC3=O)cc1)O2` (stereo unspecified), the Z-AUC in assay [1] is 0.635 (inactive); in [1] (setting [4]) it was 0.564; in [1] (measured here: PEO4 Z-AUC), 0.844. For the same compound, the figures for the z-score in [2] (setting [5]), in assay [2] (setting [6]) and in assay [2] (setting [7]) were 0.729, 0.103 and -0.301, respectively. Further, the activity, negative = inhibition in [3] (parasite line A) was -7.46% (inactive). In addition, the Potency entry with 3D7, in the assay with ATS95, in the assay on C2A, in the assay on CP185 and in the assay on CP192 was “inactive” each time. For the same compound, the Potency in the assay on 7G8 is 10 µM (active). Besides, the outcome with CP201 was inactive.
As for `O=c1[nH]cnc2[nH]ncc12`, the Z-AUC in assay [1] is -0.687 (inactive); in [1] (setting [4]), -0.667; in assay [1] (measured here: PEO4 Z-AUC), -0.722. The figures for the z-score in [2] (setting [5]), in [2] (setting [6]) and in assay [2] (setting [7]) were 0.431, 0.33 and 0.0964, respectively. For the same compound, the activity, negative = inhibition in assay [3] (parasite line A) is -0.162% (inactive); in assay [3] (parasite line B), 2.37% (inactive). In addition, the Potency entry in the assay on 3D7, in the assay on 7G8, in the assay on AA1029, with AS120, with ATS189 and with ATS95 was “inactive” each time. For the same compound, the Potency entry in the assay with C2A, with CP185, in the assay on CP191, with CP192 and in the assay with CP194 was “inactive” throughout. Further, the compound was classed as inactive in the assay with CP201.
